# Sampled rows, rich in hits. Any-hit rate of the full collection: about 11%.
# WT yeast gro inh – growth inhibition of WT yeast, mitochondrial fusion screen; mitochondrial fusion phenotypic screen, WT strain; inhibition, % at 10 µM; hit rate 2.1% among 190,000; AID 1362; in the data active = inhibition above about 58%; tested in S. cerevisiae
# Insulin prom up – MIN6 insulin promoter up-regulation; MIN6 insulin promoter-GFP reporter, high-content imaging; hits give high values; z-score at 5 µM; hit rate 0.3% among 190,000; AID 1625;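 active = z-score above 3 at 5 µM with at least 500 cells counted in the well; inconclusive = wells under 500 cells, flagged as cytotoxic or low count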
# Autophagy HCS – autophagy modulation, high-content screen | MEF GFP-LC3 puncta imaging; test concentration mostly 10 µM | calls only at 10 µM (by protocol) | hit rate 0.98% among 190,000;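 active = percentage of spot-positive cells more than 3 SD above its plate mean, without a fluorescence outlier flag or 80% toxicity; inconclusive = no clear call, values can overlap the other calls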;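 note: spot-positive cell cutoff set from DMSO-treated cells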
# L major viab – inhibitors of Leishmania major promastigote growth | inhibition, % at 10 µM | hit rate 9% among 200,000 | Leishmania major promastigotes, resazurin fluorescence viability; in the data active = inhibition above about 50%;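 note: promastigotes grown with compound for 44 hours at 28 °C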
# Insulin prom inh – TRM-6 insulin promoter activity inhibition; TRM-6 cells (human fetal islet line), insulin promoter-eGFP reporter, imaging; reporter expression induced with tamoxifen; inhibition, % at 2 µM; hit rate 0.9% among 130,000; AID 1273;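 active = inhibition above the mean plus 3 SD, with well images judged a real hit on visual review, cut at about 60% in these data, passing the limit was not always enough; inconclusive = inhibition over the cutoff but images rejected on review; inactive = inhibition not above the cutoff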
# Starred values were filed as active, the others as inactive; i = inactive; u = inconclusive; x = no result given; + = active, no number.
SMILES,WT yeast gro inh,Insulin prom up,Autophagy HCS,L major viab,Insulin prom inh
O=C(NCCCN1CCOCC1)c1cccc(S(=O)(=O)Nc2cc(Cl)ccc2Cl)c1,-7.9,-0.98,i,-6.9,x
c1csc(COc2ccccc2CNC2CCCCC2)c1,10.4,-1.64,i,80.7*,x
O=C(Cc1cccs1)N(Cc1cccs1)C1(C(=O)NC2CCCC2)CCCCC1,8.9,x,i,25.8,-36.1
CN1CCN(c2nc(-c3ccccc3)c3cc(Cl)ccc3n2)CC1,38.4,-0.93,i,86.0*,-35.7
O=C(Nc1nc2ccccc2[nH]1)C1CC1,12.1,-0.5,i,4.1,x
COc1ccc(/C=C/CN2CCN(Cc3cccc(OC)c3)C(CCO)C2)cc1 (stereo not drawn),7.0,0.19,i,93.4*,x
CCOCCCn1c(=NC(=O)c2cccs2)c(C#N)cc2c(=O)n3ccccc3nc21,x,0.49,x,x,x
N#Cc1cn(CC(=O)NCCc2c[nH]c3ccccc23)c2ccccc12,-9.8,0.28,i,87.5*,-8.7
O=C1NC(CCc2ccccc2)C(=O)N1CCOc1ccccc1 (stereo not drawn),-12.2,-0.25,i,-0.3,x
N#Cc1ccc(C(=O)Nc2nnc(-c3cccs3)o2)cc1,10.8,-0.74,i,97.8*,x
O=C1OC(/C=C/c2ccccc2)=NC/1=C\c1cccnc1,-7.0,0.18,i,-3.7,6.2
O=C(NCCc1ccccc1)C1CCCN(S(=O)(=O)c2cccs2)C1 (stereo not drawn),9.1,-0.18,x,-4.8,x
Cc1ccc(-c2ccc(/C=N/n3cnnc3)o2)cc1,x,0.89,x,x,x
Cc1nc(Nc2ccc3c(c2)OCCO3)c2oc3ccccc3c2n1,25.0,-0.48,i,13.2,66.7
CC(C)(C)n1nnnc1C(c1ccccc1F)N(Cc1ccco1)CC1CCCO1 (stereo not drawn),-8.3,-0.95,i,43.2,-28.6
O=C(CN1CCN(c2ccc(Cl)cc2[N+](=O)[O-])CC1)N1CCOCC1,x,0.3,x,x,x
Cc1cc(C(=O)Nc2cc(C)n(Cc3ccc(Cl)cc3)n2)no1,12.8,-0.04,i,-5.8,x
Cc1ccc(NC(=S)NC(=O)c2ccc(F)cc2)cc1S(=O)(=O)Nc1cccc(Cl)c1,15.7,0.78,i,42.6,x
COc1ccc(C(=O)CSc2nnc(-c3ccco3)c(-c3ccco3)n2)cc1,8.8,-0.64,i,98.6*,-200.0
COc1ccc(Cl)cc1NC(=O)CNc1ccccc1CN(C)C1CCCCC1,30.1,-0.56,i,95.7*,x
COc1cccc(CC(=S)N2CCOCC2)c1,-12.3,x,i,25.7,-51.7
O=C(COC(=O)CNC(=O)c1ccccc1)Nc1ccc(F)c([N+](=O)[O-])c1,-2.1,-0.32,i,-7.1,-58.3
Cc1ccc(S(=O)(=O)/N=C(\N)Nc2nc(C)c3ccccc3n2)cc1,3.6,1.25,i,2.1,-26.9
CCCCC(c1nnnn1CCOC)N1CCN(c2cccc(OC)c2)CC1 (stereo not drawn),-11.1,-1.62,i,27.7,x
Cc1nn(Cc2ccccc2Cl)c(C)c1NC(=O)c1ccn(C)n1,-4.1,-0.35,i,-4.3,-15.4
SMILES,WT yeast gro inh,Insulin prom up,Autophagy HCS,L major viab,Insulin prom inh
CC(C)(C)c1ccc(CN2N=C(/C=C/c3ccccc3)CCC2=O)cc1,71.7*,-0.04,i,1.2,23.1
Cc1ccc(/C=N\NC(=O)C2COc3cc4ccccc4cc3O2)o1 (stereo not drawn),6.8,-0.14,i,0.2,41.9
CC(=O)Nc1ccc(NC(=O)COc2ccc(Br)cc2C)cc1,-11.8,0.72,i,61.9*,26.7
COC(Cn1c2c(c3cc(C)ccc31)CCCC2NCc1ccccc1)OC (stereo not drawn),x,0.07,x,x,x
CC(C)=C1SC(N2CCN(Cc3ccccc3)CC2)=NC1=O,2.2,0.17,i,-9.5,x
Cc1ccc(NC(=O)c2ccc(NCCN)c([N+](=O)[O-])c2)cc1Cl,-7.7,x,i,100.4*,3.2
O=C(Nc1nc(-c2cccs2)cs1)c1ccc(Cl)s1,80.5*,-3.6,i,35.7,42.9
COc1ccc(CCNC(=O)CSc2nnc3ccc(-c4cccnc4)nn23)cc1,-3.9,0.18,i,8.3,-22.2
OCCN1CCN(C(=S)c2ccc(Cl)c(Cl)c2)CC1,-16.0,0.78,i,84.9*,0.0
COc1ccc(-c2cn3cccnc3n2)cc1NC(=O)CC(C)C,-0.6,0.04,i,24.2,-54.5
O/N=C/c1cc(Br)ccc1OCc1ccccc1F,x,x,i,99.6*,-92.6
Cc1nc(N2CCCCC2)c2c(C)c(C(=O)Nc3ccccc3C(F)(F)F)sc2n1,65.9*,-0.41,i,41.9,42.9
Cn1cc(Br)c(C(=O)NC(=S)Nc2ccc(S(N)(=O)=O)cc2)n1,17.7,-0.06,+,-1.4,x
O=S(=O)(NC1CCCCC1Nc1ccc(Cl)cc1)c1ccccc1 (stereo not drawn),28.3,-0.69,i,91.4*,-34.6
Cc1ccc(-n2c(C)nnc2SCC(=O)NNC(=O)c2ccco2)cc1,1.7,-0.54,i,-12.0,i
CCOC(CNc1c([N+](=O)[O-])c(=O)n(C)c(=O)n1C)OCC,-21.8,-0.18,i,-7.6,16.7
O=C(CN1CCN(Cc2ccc(F)cc2)C1=O)NC1CCCC1,0.6,0.29,i,-10.4,-455.6
CCN(CC)S(=O)(=O)c1ccc(OC)c(NC(=O)CSc2cc(Cl)ccc2Cl)c1,10.7,-0.35,i,98.0*,22.2
O=C(Nc1ccc(Cc2ccncc2)cc1)c1ccc(Br)o1,-24.8,-0.13,+,-0.1,-287.5
Oc1ccc(N=Cc2cc(Br)c(N3CCOCC3)o2)cc1,-6.9,-0.36,i,66.9*,32.5
COc1ccccc1/C=N/NC(=O)CN(C1=NS(=O)(=O)c2ccccc21)c1ccccc1,-0.8,1.4,i,45.4,-36.1
CCCCSc1nc2c(cnn2-c2ccc(C)c(C)c2)c(=O)[nH]1,7.1,0.38,+,11.6,x
c1ccc(-c2nc(N3CCN(c4ccccc4)CC3)nc(-n3ccnc3)n2)cc1,67.7*,0.15,i,67.1*,x
CC(C)(C)c1ccc(OCC(=O)N2CCCCCC2)c(Br)c1,67.6*,0.02,i,27.4,x
CC(C)(C)C(=O)Nc1ccc(C(=O)N/N=C/c2ccccc2OC(=O)c2ccc(Cl)cc2)cc1,-9.4,0.04,i,54.8*,0.0
SMILES,WT yeast gro inh,Insulin prom up,Autophagy HCS,L major viab,Insulin prom inh
Cc1ccccc1-c1nc(CN2CCC(C(=O)NCCCN3CC(C)CC(C)C3)CC2)c(C)o1 (stereo not drawn),-12.8,-0.94,i,76.2*,x
Cc1ccc(C(C(=O)NC2CCCC2)N(Cc2ccco2)C(=O)CCC(=O)Nc2cc(C)on2)cc1 (stereo not drawn),-20.1,x,i,82.5*,i
COCC(C)n1c(SCC(=O)NC(=O)Nc2ccc3c(c2)OCCO3)nc2ccccc2c1=O (stereo not drawn),16.3,-4.52,i,85.3*,x
Cc1nc(Oc2ccc(S(=O)(=O)N3CCOCC3)cc2Cl)c2c3c(sc2n1)CCCC3,-14.8,x,i,22.9,x
CCC(=O)Nc1cccc(C(=O)/C=C/c2ccc(F)cc2)c1,26.3,-1.3,i,100.4*,14.3
COc1ccc(C(=O)NC2=Nc3ccccc3N=C(C)C2c2ccccc2)cc1 (stereo not drawn),x,-0.49,x,x,x

# High-throughput results: PubChem, several laboratories
